# Compounds with a hit are over-represented: about 6.5% of the library has one in this group of screens.
# VACV Venus inh: inhibitors of vaccinia virus (Venus reporter) | Vaccinia virus Venus reporter expression, fluorescence | Potency, µM (doses to about 36.5 µM), inactives show top-dose activity change, negative = inhibition, actives largely listed as inhibitors | 0.46% of 330,000 active | AID 720580; calls by dose curve; tested in A549 cells; also: potency is read from the fitted curve at half-maximal effect; nearly all actives have a fitted effect of over 30% in size
# VACV mCherry inh: inhibitors of vaccinia virus infection (mCherry reporter signal); Vaccinia virus mCherry reporter infection, fluorescence; Potency, µM (top dose mostly 36.5 µM), for the others: top-dose activity change, negative = inhibition, actives largely listed as inhibitors; 0.63% of 310,000 active; AID 720579; calls by dose curve; tested in A549 cells; also: potency is read from the fitted curve at half-maximal effect; nearly all actives have a fitted effect of over 35% in size
# HCMV inh: blocks human cytomegalovirus replication; activity change, negative = inhibition, % at 57.5 µM; 4.5% of 410,000 active; HFF cells, HCMV-luciferase reporter, 72 h; active compounds read low; in the data active = activity change below about -60%; inconclusive = no clear call, values can overlap the other calls; inactive = above about -39%
#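 Cell-based, HFFs, 1000 cells/well, 16 h 37C; cpds in DMSO + HCMV-luc, MOI 1 PFU/cell; 72 h 37C; OneGlo luminescence after 5 min RT; norm. to buffer vs Salinomycin 10uM.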
# LASV entry inh: Lassa virus entry inhibition; Lassa virus pseudotype entry inhibition, cell reporter; Potency, µM (highest dose often 37.9 µM), inactives show at the highest dose activity change, negative = inhibition, usual class: inhibitors; 1.2% of 300,000 active; calls by dose curve; tested in HEK293 cells; also: potency is read from the fitted curve at half-maximal effect; nearly all actives have a fitted effect of over 50% in size
# FMDV antiviral: foot and mouth disease virus antiviral activity; 1.2% of 410,000 active; FMDV antiviral cell-based qHTS; AID 1159524; Potency, µM (titrated, usually from 57.9 µM), for the others: at the top dose activity change, negative = inhibition, usual class: inhibitors; calls by dose curve; tested in HEK293T cells; also: read-out not given here; potency is read from the fitted curve at half-maximal effect; nearly all actives have a fitted effect of over 45% in size
# Marburg entry inh: Marburg virus entry inhibition | Marburg virus pseudotyped entry inhibition, cell reporter | Potency, µM (top dose mostly 37.8 µM), inactives show top-dose activity change, negative = inhibition, hits mostly inhibitors | 1.8% of 300,000 active; calls by dose curve; tested in HEK293 cells; also: potency is read from the fitted curve at half-maximal effect
# Active calls of the source: *; i = inactive; ? = inconclusive; / = no result shown; ! = repeats disagree; [ ] = dose if it differs, or a comment. % is scaled to controls: 0 for no effect and ±100 for the full control effect.
SMILES,VACV Venus inh,VACV mCherry inh,HCMV inh,LASV entry inh,FMDV antiviral,Marburg entry inh
CCCCCn1c(=N)c(S(=O)(=O)c2ccc(C)cc2)cc2c(=O)n3cc(C)ccc3nc21,-2%,-3%,13,-2%[46.1 µM],-9%,6%[46.1 µM]
Cc1cccc2sc(NC(=O)c3ccc(OCC4CCCO4)cc3)nc12 (configuration not stated),-9%,-2%,0,26%,?,?
COc1ccc(C(=O)NCC(c2ccc(N(C)C)cc2)N2CCCC2)cc1 (configuration not stated),?,6%,-26,-4%[46.1 µM],-25%,/
O=[N+]([O-])c1cc(-c2nc(-c3ccccc3)no2)ccc1N1CCN(c2ccccc2)CC1,-4%,-13%,8,13%[46.1 µM],-9%,2%[46.1 µM]
COc1ccccc1N1CCN(C(=O)c2cc(-c3ccc(C)c(F)c3)on2)CC1,-4%,-1%,-18,?,-17%,-9%[46.1 µM]
Cc1cccc(C)c1OCC(=O)Nc1nc(-c2ccc(Br)cc2)ns1,-9%,1%,53,20%[46.1 µM],-14%,2%[46.1 µM]
c1cc2c(cc1C1=NNC(=NC3CC3)SC1)OCCO2,/,/,-90*,0.29µM*,?,0.33µM*
Cc1cc(C)nc(NC(=NCCc2c[nH]c3ccccc23)NC(=O)Nc2cccc([N+](=O)[O-])c2)n1,-15%,-25%,-9,0%,-16%,-6%
O=C(NCCc1ccccn1)c1cc(-c2ccc(Cl)c(Cl)c2Cl)nc2ccccc12,?,?,?,?,40µM*,?
Cc1ccc(NC(=O)CSc2nnc(COc3ccc(C#N)cc3)n2-c2ccccc2)cc1C,-12%,-14%,-13,?,-3%,7.3µM*
CSc1ccc(C2NN=C(c3ccccc3)S2)cc1 (configuration not stated),-8%,i,19,6.3µM*,?,2.8µM*
Cc1cccn2c(CNCC3(c4ccccc4)CCCC3)c(C(=O)N3CCOCC3)nc12,-19%,-28%,-101*,?,-24%,8.9µM*
O=C(Nc1ccc(N2CCCCC2)cc1)c1ccc2c(c1)OCCO2,/,/,-91*,?,-22%,?
CN(C)c1ccc(/C=C2/C(=O)Nc3ccccc32)cc1,/,/,/,/,-14%,2µM*
O=C(CN(c1ccccc1Cl)S(=O)(=O)c1ccccc1)N/N=C/c1ccccc1C(=O)O,-15%,-6%,-63*,0%,7%,1%[46.1 µM]
O=C(C1=C(O)C(=O)N(CCCN2CCOCC2)[C@H]1c1ccccn1)c1cc2ccccc2o1,/,/,/,/,/,3%
CCCCCNC(=O)C(C1CC1)n1c(=O)c(-c2ccccc2)nc2ccccc21 (configuration not stated),-26%,?,-69*,/,0%,/
O=C(c1ccccc1)N1CCN(c2nc3ccc([N+](=O)[O-])cc3s2)CC1,?,-16%,-67*,/,?,/
CC(C)CC1OC(C(C)C)Cc2[nH]c(=S)[nH]c(=O)c21 (configuration not stated),0.013µM*,/,?,/,0%,/
Cc1ccc(/C(O)=C2\C(=O)C(=O)N(Cc3ccco3)[C@@H]2c2cccs2)cc1,/,/,/,/,/,2%
O=C(NCc1ccccc1)C(c1ccccc1)N(Cc1ccc2c(c1)OCO2)C(=O)Cc1cccs1 (configuration not stated),-30%,?,-23,13µM*,25%,?
COc1ccc(CNC(=O)c2ccc(Br)cc2)cc1,/,/,-22,/,/,/
COc1ccc(NC(=O)c2cc3c(-c4ccc(OC)c(OC)c4)nn(C)c3s2)cc1OC,/,/,-97*,13µM*,-25%,13µM*
c1ccc(-c2cc(-c3nc(-c4ccccn4)no3)c3ccccc3n2)cc1,-15%,/,-16,?,?,14%
CC(=C/c1ccco1)/C=N/NC(=O)c1nnn(-c2nonc2N)c1CN(C)C,-8%,-7%,-60*,-18%[46.1 µM],5%,-1%[46.1 µM]
SMILES,VACV Venus inh,VACV mCherry inh,HCMV inh,LASV entry inh,FMDV antiviral,Marburg entry inh
O=C(Nc1ccc(Cl)cc1)c1ccc2oc(=O)n(Cc3ccccc3)c2c1,-11%,-12%,?,?,?,/
Cc1ccc(-c2nc(CN3CCN(C(=O)C4CCCO4)CC3)cs2)cc1 (configuration not stated),-20%,i,-71*,?,?,18µM*
COc1ccccc1C(=O)Nc1ccc(NC(=O)c2cccs2)cc1,?,?,-25,1%[46.1 µM],-25%,/
Cc1cc(C)nc(NC(=S)Nc2cccc(F)c2)c1,-18%,0%,-7,1%,26%,3%
Cc1ccc(CNC(=O)C(=O)NCC(c2cccs2)S(=O)(=O)c2cccs2)cc1 (configuration not stated),-13%,-20%,1,?,-28%,/
O=C(/C=C/c1ccc(Cl)cc1)N1CCN(c2ccc([N+](=O)[O-])c(N3CCOCC3)c2)CC1,-12%,i,-38,0%,14µM*,-10%
CN(C)S(=O)(=O)c1cccc(NC(=O)c2ccc(N3CCOCC3)c([N+](=O)[O-])c2)c1,-28%,?,-71*,?,?,?
O=C(NC(=S)Nc1ccc(Cc2ccncc2)cc1)c1ccccc1F,-27%,-17%,-99*,-51%,-20%,?
O=C(Nc1ccc(NC(=O)c2ccco2)c(Cl)c1)c1ccccc1,?,i,18,/,54%,/
Cc1ccc2c(CN3CCN(S(=O)(=O)c4ccc5c(c4)OCCO5)CC3)cc(=O)oc2c1C,0%,-10%,-78*,?,?,?
COc1cc2cc(-c3ccc(OC)c(OC)c3C)nc(N)c2cc1OC,-29%,?,-92*,?,-10%,?
C/C(=N\Nc1nc(C)cc(-c2ccccc2)n1)c1ccc(O)cc1,/,/,-89*,/,10%,/
CC1CCc2cc(F)cc3c2N1C(=O)C(C(=O)Nc1cnccn1)C3=O (configuration not stated),-16%,-23%,/,/,/,/
COc1ccc2cc(C(C)C(=O)OC(C)C)ccc2c1 (configuration not stated),-10%,i,-38,/,10%,/
CN(C)S(=O)(=O)c1cccc(NC(=O)CSc2ncnc3ccccc23)c1,?,?,-15,?,?,?
CCOC(=O)c1ccc(N2C(=O)c3n[nH]c(-c4cccs4)c3C2c2cccc(O)c2)cc1 (configuration not stated),-14%,-19%,-3,?,35µM*,?
COc1ccccc1/C=C(/C(=O)OCC(=O)Nc1ccccc1C)c1ccccc1,/,/,-62*,?,?,0%
COc1ccccc1-c1sc2cc3c(cc2c1-c1ccc(OCCN2CCCCC2)cc1)OCO3,11µM*,28µM*,-33,/,?,/
Cc1ccc(CNC(=O)c2cccc(Nc3nc4ccccc4n4nnnc34)c2)cc1,7.9µM*,6.3µM*,10,?,8%,1%[46.1 µM]
COc1cccc(-c2cncnc2NCc2cccc(C)c2)c1,/,/,/,/,-17%,/

# Compound activity from PubChem.
